Bioassay records: PubChem BioAssay, Johns Hopkins Ion Channel Center
KCNQ2 pot: potentiators of rat KCNQ2 potassium channel | B-score at 10 µM | CHO-K1 KCNQ2, FluxOR thallium flux fluorescence; hits give high values | 310,000 compounds, 0.54% hits;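 active means fluorescence ratio B-score at least 3 SD of library B-scores, with initial fluorescence B-score within 3 of them, cut at about 5.3 in these data; same plate scores as AID 2156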;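 further: B-score of peak minus minimum over baseline fluorescence ratio after K+ and Tl+ stimulus; positive B-score means potentiation of KCNQ2 with more thallium influx and brighter signal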
KCNQ2 inh: blocks the rat KCNQ2 potassium channel; CHO-K1 KCNQ2, FluxOR thallium flux, 20 min; hits give low values; B-score at 10 µM; 310,000 compounds, 1.1% hits; AID 2156;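 active means fluorescence ratio B-score at most minus 3 library SDs, with starting brightness B-score within 2 library SDs, cut at about -5.5 in these data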
Kir21 conf inh: confirmation of mouse Kir2.1 potassium channel inhibitors; shares compounds with KCNQ2 pot; Kir2.1-expressing cells, FluxOR thallium flux fluorescence; hits give low values; Tl flux remaining, % of negative control (hits give low values), % at 10 µM; 2,300 compounds, 41% hits;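 active means Primary-screen hit whose thallium flux fell at least 3 control SD below untreated wells in both duplicates, with normal baseline fluorescence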
Target sequence (P35561 whole entry, looked up): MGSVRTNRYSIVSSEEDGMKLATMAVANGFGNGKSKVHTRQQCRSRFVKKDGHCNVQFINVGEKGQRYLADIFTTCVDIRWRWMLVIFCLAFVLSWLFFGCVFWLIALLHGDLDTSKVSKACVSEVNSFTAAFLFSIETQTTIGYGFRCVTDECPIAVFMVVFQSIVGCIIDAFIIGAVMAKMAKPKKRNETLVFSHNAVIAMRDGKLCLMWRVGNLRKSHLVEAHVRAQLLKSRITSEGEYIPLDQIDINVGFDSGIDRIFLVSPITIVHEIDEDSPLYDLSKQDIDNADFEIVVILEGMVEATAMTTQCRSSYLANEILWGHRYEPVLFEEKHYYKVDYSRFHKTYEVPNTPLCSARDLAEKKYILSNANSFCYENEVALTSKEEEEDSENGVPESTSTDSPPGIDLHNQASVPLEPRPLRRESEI
HEK293 Tl flux: alters thallium flux in parental HEK293 cells, Kir2.1 counter-screen; shares compounds with KCNQ2 pot; FluxOR thallium flux fluorescence; 0% = unstimulated blank wells; FluxOR signal as % of negative control (100 = no effect), % at 10 µM; 2,300 compounds, 19% hits;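 active means dye signal at least 3 control SD above or below untreated wells in both duplicates, raw fluorescence within 3, either direction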;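 further: percent is based on the flux ratio of peak minus minimum fluorescence over baseline F0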
CHO-K1 ctr: parental CHO-K1 activity in KCNQ2 potentiator counter-screen; AID 2282; activity increase over 3SD of controls, % at 10 µM; shares compounds with KCNQ2 pot; parental CHO-K1 cells, FluxOR thallium flux fluorescence; zero = vehicle mean+3SD, 100% = vehicle-minus-blank window; 1,200 compounds, 43% hits;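 active means signal rise of at least 3 SD above the untreated control mean, in both duplicate wells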;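 further: counter screen of KCNQ2 potentiator hits so any rise reflects channel-independent effects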
KCNQ1 pot spec: tests whether KCNQ2 potentiators also act on human KCNQ1; shares compounds with KCNQ2 pot; CHO KCNQ1 stable, FluxOR thallium flux fluorescence; beyond 3SD, as % of vehicle-control signal; activation over 3SD threshold, % at 10 µM; 1,200 compounds, 28% hits; AID 2283;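 active means fluorescence ratio rise of at least 3 SD of vehicle wells above their mean, in both replicate wells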
KCNQ2 pot confirm: confirmation of rat KCNQ2 potassium channel potentiators; potentiation, less the hit threshold, % at 10 µM; 1,200 compounds, 68% hits; AID 2287; CHO-KCNQ2 cells, FluxOR thallium flux fluorescence; shares compounds with KCNQ2 pot;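 active means fluorescence ratio rising 3 SD or more over the vehicle control mean in both replicates, plus primary screen hit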;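 further: peak minus minimum thallium fluorescence divided by baseline after K/Tl stimulus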
Kir2-1 sel: selectivity of KCNQ2 potentiators: effect on mouse Kir2.1; shares compounds with KCNQ2 pot; HEK293 Kir2.1, FluxOR thallium flux fluorescence; activity over 3SD threshold, % at 10 µM; 1,200 compounds, 2% hits; AID 2345;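 active means fluorescence ratio rise of at least 3 SD above the vehicle-control mean, seen in both replicates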
KCNQ2 W236L MoA: rat KCNQ2 W236L mutant potentiation by KCNQ2 potentiators | shares compounds with KCNQ2 pot | CHO KCNQ2-W236L, automated patch clamp current | current increase over 3SD of negative controls (%), hits give high values, % at 25 µM | 940 compounds, 10% hits;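 active means current increase at least 3 SD of the untreated controls above them in both duplicate recordings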
Each line names hits and unclear results; the compound was inactive in the other large screens (follow-up assays come after a bar, where shown); ! = a repeat was not active. Only some compounds are listed: those with a hit (about 1.6% of all), similar ones and a draw of the others.

Cc1cc(Cl)c(S(=O)(=O)N2CCCC2)cc1OCC(=O)NC1CCCCC1	KCNQ2 pot 27 | Kir21 conf inh inactive | HEK293 Tl flux 139% | CHO-K1 ctr inactive | KCNQ1 pot spec inactive | KCNQ2 pot confirm 133 | Kir2-1 sel inactive | KCNQ2 W236L MoA inactive
CC[C@@H](NS(=O)(=O)c1ccc(C)cc1)C(=O)Oc1ccc2c3c(c(=O)oc2c1)CCC3	none
CCOC(=O)C1=NN(C(=O)c2ccc(C)cc2)C(O)(c2ccc(Cl)cc2)C1 (centres undefined)	KCNQ2 pot 25.4 | Kir21 conf inh inactive | HEK293 Tl flux 380.0% | CHO-K1 ctr 0.0 | KCNQ1 pot spec inactive | KCNQ2 pot confirm 56.9 | Kir2-1 sel inactive | KCNQ2 W236L MoA inactive
CC1=NN(C(=O)c2ccccc2Cl)C(O)(c2cccnc2)C1 (centres undefined)	none
CC(C)Cn1c(SCC(=O)c2ccc(Cl)s2)nnc1-c1ccco1	KCNQ2 inh -6.8 | Kir21 conf inh 50% | HEK293 Tl flux 138%
COc1ccc(/C=C(\NC(=O)c2ccco2)C(=O)N2CCCCC2)cc1	none
O=C(Nc1nnc(-c2ccc3c(c2)CCCC3)o1)c1ccccc1Cl	KCNQ2 pot 9.42 | Kir21 conf inh inactive | HEK293 Tl flux inactive | CHO-K1 ctr inactive | KCNQ1 pot spec inactive | KCNQ2 pot confirm 11.7 | Kir2-1 sel inactive | KCNQ2 W236L MoA inactive
CS(=O)(=O)c1ccc(C(=O)NC(Cc2ccccc2)c2ccccc2)cc1 (centres undefined)	none (no result: KCNQ2 pot)
C/C=C/C(=O)Nc1cccc(C(F)(F)F)c1	none
O=C(CNS(=O)(=O)c1c(F)cc(F)cc1Br)OCC(=O)N1CCCC1=O	none
CS(=O)(=O)N(CC(=O)N1CCc2ccccc2C1)Cc1ccc(F)cc1	none (no result: KCNQ2 pot)
NS(=O)(=O)c1ccc(CCNC(=O)Cc2cccs2)cc1	none (no result: KCNQ2 pot)
O=C(Nc1ccccc1C(=O)NC(Cc1ccccc1)C(=O)O)c1ccccc1 (centres undefined)	none (no result: KCNQ2 pot)
Cc1nc(N2CCN(Cc3ccccc3)CC2)c(C#N)c2c1COC(C)(C)C2	none (no result: KCNQ2 pot) | Kir21 conf inh 60.0% | HEK293 Tl flux inactive
O=C(c1cc(COc2ccc3c(c2)CCCC3)on1)N1CCCC1	none | Kir21 conf inh inactive | HEK293 Tl flux inactive
Cc1sc(NC(=O)c2ccco2)c(C(c2cccnc2)N2CCN(CCO)CC2)c1C (centres undefined)	none
COc1ccc(C2CCCN2CC(O)COc2ccccc2C(C)C)cc1 (centres undefined)	KCNQ2 inh -6.6 | Kir21 conf inh 30% | HEK293 Tl flux inactive
Cc1ccc(OCC(=O)NC2CCCCCC2)cc1C	KCNQ2 pot 6.52 | Kir21 conf inh inactive | HEK293 Tl flux inactive | CHO-K1 ctr inactive | KCNQ1 pot spec inactive | KCNQ2 pot confirm 2.0 | Kir2-1 sel inactive | KCNQ2 W236L MoA inactive
CC(Oc1ccc(Br)cc1)C(=O)N(C)CC(=O)Nc1ccc(N2CCOCC2)cc1 (centres undefined)	none (no result: KCNQ2 pot)
Cc1ccc(/C=C(\NC(=O)c2ccc(C)cc2)c2nc(=S)[nH][nH]2)cc1	KCNQ2 pot 6 | Kir21 conf inh inactive | HEK293 Tl flux inactive | CHO-K1 ctr inactive | KCNQ1 pot spec inactive | KCNQ2 pot confirm inactive | Kir2-1 sel inactive
Clc1nc(Cl)nc(-c2cn(-c3ccccc3)c3ccccc23)n1	none
COc1ccc(C(=O)C2CCCN(C(=O)CCc3scnc3C)C2)c(C)c1 (centres undefined)	none (no result: KCNQ2 pot)
O=[N+]([O-])c1ccc(Cl)c(/C=N/N2CCN(Cc3ccccc3)CC2)c1	none (no result: KCNQ2 pot)
S=C(NCCc1ccc(Cl)cc1)NCc1ccccc1	none (no result: KCNQ2 pot) | Kir21 conf inh inactive | HEK293 Tl flux inactive
COc1ccccc1CNCc1cc(Br)ccc1OC	none
CC1CCc2c(sc3[nH]c(=S)n(C)c(=O)c23)C1 (centres undefined)	KCNQ2 pot 20 | Kir21 conf inh inactive | HEK293 Tl flux 396% | CHO-K1 ctr 54 | KCNQ1 pot spec inactive | KCNQ2 pot confirm 69 | Kir2-1 sel inactive | KCNQ2 W236L MoA inactive
Cc1ccc(NC(=O)CSCC(=O)Nc2ccccc2N2CCCCC2)cc1	none
Cc1c(-c2ccccc2)sc2nc[nH]c(=S)c12	KCNQ2 pot 10 | Kir21 conf inh inactive | HEK293 Tl flux inactive | CHO-K1 ctr inactive | KCNQ1 pot spec inactive | KCNQ2 pot confirm 6.5 | Kir2-1 sel inactive | KCNQ2 W236L MoA inactive
CC1CCCCC1NC(=O)CCCn1c(=S)[nH]c2ccccc2c1=O (centres undefined)	none
C1CCC(C(CC2CCCCN2)C2CCCCC2)CC1 (centres undefined)	none (no result: KCNQ2 pot) | Kir21 conf inh 28.5% | HEK293 Tl flux 71.5%
COc1cccc2sc(Nc3nc(-c4ccccn4)cs3)nc12	KCNQ2 pot 21 | Kir21 conf inh inactive | HEK293 Tl flux inactive | CHO-K1 ctr inactive | KCNQ1 pot spec inactive | KCNQ2 pot confirm inactive | Kir2-1 sel inactive | KCNQ2 W236L MoA inactive
CCCCc1ncc(CN2CCC(CC3CCCCO3)(C(=O)OCC)CC2)[nH]1 (centres undefined)	none
CC(C)CCn1c2ccccc2c2cc(CC(N)=O)ccc21	none | Kir21 conf inh inactive | HEK293 Tl flux inactive
O=C(OC1CCN(c2ncc(C(F)(F)F)cc2Cl)CC1)c1ccccc1	none (no result: KCNQ2 pot)
Cc1cc(C)c(S(=O)(=O)NCCc2ccccc2)c(C)c1	none (no result: KCNQ2 pot) | Kir21 conf inh 49.5% | HEK293 Tl flux inactive
O=C(O)c1cc(NN=Nc2cccc([N+](=O)[O-])c2)cc([N+](=O)[O-])c1	none
COCCn1c(SCC(=O)N2CCCCC2)nc2c(c1=O)SC(C)C2 (centres undefined)	none
Cc1c(C)n(Cc2ccccc2)c2ccc(C(=O)OCCN(C)C)cc12	none (no result: KCNQ2 pot) | Kir21 conf inh 26% | HEK293 Tl flux inactive
COC(=O)c1sc(NC(=O)c2ccco2)nc1C	none
O=C(N/C(=C\c1ccco1)C(=O)N1CCOCC1)c1ccc([N+](=O)[O-])cc1	none
